This is an account of results in PubChem BioAssay AID2685 (National Center for Advancing Translational Sciences (NCATS), 2010).

Each structure is given as a SMILES string. Screen size: about 320,000 compounds; about 2,100 (0.66%) were called active. Another 53% or so got no clear call; they are omitted. The call rests on the fitted dose curve; in most records, active means well fitted inhibition curve with a large enough effect in the signal ratio, with a control signal flat (not every such curve was filed as active); inconclusive means small, poorly fitted or top-dose-only effect, or effect the other way, or a change in a side signal; inactive means flat fitted curve, though single readings scatter; the % refers to the signal ratio. Many of the other results were omitted from the sample, so actives are more common in it than they were.
Potency means the concentration at half of the fitted maximal effect.

This experiment is described as follows: qHTS Assay for Lipid Storage Modulators in Drosophila S3 Cells.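 On cell number change: cells counted by Cell Tracker Red CMTPX staining in the red channel.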 As to conditions: BODIPY lipid droplet fluorescence, 18-24 h, cells fed with added oleic acid; cell number change: measured here: cell count max response; series mostly up to 46.1 µM. The method in brief: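 Drosophila S3 cells loaded with oleic acid (400 uM, as added) and compounds at several concentrations; lipid droplets imaged by 488-nm laser-scanning cytometry, 500–530 nm intensity and object ratio to cell channel. Percent activity normalized to 20 uM Triacsin C.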
In general terms: qHTS replaces the single test concentration by a dilution series.
For `CS(=O)(=O)N(CC(=O)NCC1CCCO1)c1ccc(Cl)c(Cl)c1` (stereo not given), the Potency result was “inactive” and the cell number change amounted to -7.69%.

Turning to `COCC(=O)N1CCC(Oc2ccc(C(=O)NCc3cc(C)n(C)n3)cc2)CC1`, the Potency is 16.4 µM (active) and the cell number change was -3.12%.

Regarding `COc1ccc(-c2cc(CNC(C)=O)on2)cc1`, the Potency result was “inactive” and the cell number change came out at 0.804%.

With `Cn1c(=O)c(=O)n(C)c2cc(S(=O)(=O)N3CCCCCC3)ccc21`, the Potency result was “inactive” and the cell number change is 11.2%.

For the compound `COc1ccc(CC(=O)Nc2c3c(nn2C(C)(C)C)CS(=O)(=O)C3)cc1OC`, the Potency entry was “inactive” and the cell number change was 17%.

As to `CS(=O)(=O)c1ccc(N2CCOCC2)c(S(C)(=O)=O)c1`, the Potency result is “inactive” and the cell number change is 4.86%.

As to `Cc1cccc(C)c1NS(=O)(=O)c1ccc(-c2ccc(=O)[nH]n2)o1`, the Potency was 16.4 µM (active) and the cell number change was -21.6%.

As for `CCN(CC(=O)Nc1ccccc1OC)C(=O)C1CCCC1`, the Potency entry is “inactive” and the cell number change came to -11%.

In the case of `O=C(CCc1nnc2n(Cc3ccc(Cl)cc3)c(=O)c3ccccc3n12)N1CCN(c2ccccn2)CC1`, the Potency entry was “inactive” and the cell number change is -18.3%.

Take `CC(NC(=O)c1ccco1)c1nc(-c2ccc(Cl)cc2)no1` (stereo not given): the Potency entry is “inactive”.

Take `O=C(O)c1ccc(-n2nnnc2Oc2cccc3cccnc23)cc1`: the Potency was 23.1 µM (active) and the cell number change was -14.4%.

In the case of `CCOC(=O)C1CCN(C(=O)c2cc(COc3ccc(OC)c4ccccc34)on2)CC1`, the Potency entry is “inactive” and the cell number change came out at 0.306%.

On to `CC1(C)Cc2c(sc(NC(=O)C(=O)NCC3CCCO3)c2C(N)=O)CO1` (stereo not given), for which the Potency result is “inactive” and the cell number change came to -4.25%.

In the case of `CCOc1ccc(CCNC(=O)c2cc(C)nc3ccccc23)cc1OCC`, the Potency entry was “inactive” and the cell number change was 1.62%.

Consider `COc1cc2c(cc1NC(=O)c1ccc(C(C)(C)C)cc1)CCCC2`, for which the Potency was 16.4 µM (active) and the cell number change is -19.1%.

As for `CCOC(=O)C1C(=O)Nc2nc(C)nn2C1c1ccccc1` (stereo not given), the Potency entry was “inactive”.

For the compound `O=c1oc(-c2cccs2)nc2ccccc12`, the Potency result was “inactive” and the cell number change is 0.728%.

On to `CCNC(=S)Nc1cccc([N+](=O)[O-])c1`, for which the Potency result was “inactive” and the cell number change worked out at 16.5%.

For `COc1ccc(NC(=O)Nc2ccc(CC(=O)O)cc2)cc1`, the Potency is 0.116 µM (active) and the cell number change is -22.2%.

Take `COc1ccc(C(=O)CSc2nnnn2Cc2ccccc2)cc1`: the Potency entry was “inactive” and the cell number change is 14.6%.

`N#Cc1cc(N2CCCCC2)c([N+](=O)[O-])cc1C#N`: the Potency entry is “inactive” and the cell number change is -3.02%.

With `COC(=O)c1ccc2c(=O)n(-c3ccccc3)c(=S)[nH]c2c1`, the Potency result was “inactive” and the cell number change was 5.89%.

Take `C=Cn1cc[n+](CC(=O)c2ccc(Br)s2)c1`: the Potency entry was “inactive” and the cell number change turned out to be -18.1%.

On to `COc1ccccc1N(/N=C1\Sc2ccccc2C1=O)C(C)=O`, for which the Potency is 16.4 µM (active) and the cell number change is 3.61%.

Turning to `COc1ccc(CCNC(=O)c2cc3c(=O)n4ccccc4nc3n(Cc3ccco3)c2=N)cc1OC`, the Potency result is “inactive” and the cell number change is -20.4%.

Take `Cc1ccc(CSc2ncnc3c2cnn3-c2ccc(C)cc2)cc1`: the Potency entry was “inactive” and the cell number change was -6.49%.

For `O=C(Nc1c2c(nn1-c1ccccc1)CS(=O)C2)c1ccco1` (stereo not given), the Potency entry was “inactive” and the cell number change is -4.99%.

With `O=C(COC(=O)c1cccc(S(=O)(=O)N2CCOCC2)c1)Nc1ncc(C(F)(F)F)cc1Cl`, the Potency is 23.1 µM (active) and the cell number change was -11.5%.

Regarding `CN(CC(=O)Nc1ccc(F)cc1)C(=O)c1ccncc1`, the Potency was 1.64 µM (active).
